# Source: paper PMC7862700, “An all-to-all approach to the identification of sequence-specific readers for epigenetic DNA modifications on cytosine”
# Experiments:
# Test in all cases: DAPPL (digital affinity profiling via proximity ligation, sequencing); 10 mM Tris-HCl pH 7.5, 50 mM NaCl, 1 mM DTT, 4% glycerol, room temperature, 30 min; GST-TFs on glutathione beads, 16-mer random dsDNA library, 0.1% formaldehyde crosslink after washing; high values mean tight binding
# FLI1 = molecular target: T1, FLI1 (Homo sapiens, UniProt Q01543 1-452); conditions: protein: recombinant; tags: N-terminal GST; dsDNA, one strand shown
# T1 sequence: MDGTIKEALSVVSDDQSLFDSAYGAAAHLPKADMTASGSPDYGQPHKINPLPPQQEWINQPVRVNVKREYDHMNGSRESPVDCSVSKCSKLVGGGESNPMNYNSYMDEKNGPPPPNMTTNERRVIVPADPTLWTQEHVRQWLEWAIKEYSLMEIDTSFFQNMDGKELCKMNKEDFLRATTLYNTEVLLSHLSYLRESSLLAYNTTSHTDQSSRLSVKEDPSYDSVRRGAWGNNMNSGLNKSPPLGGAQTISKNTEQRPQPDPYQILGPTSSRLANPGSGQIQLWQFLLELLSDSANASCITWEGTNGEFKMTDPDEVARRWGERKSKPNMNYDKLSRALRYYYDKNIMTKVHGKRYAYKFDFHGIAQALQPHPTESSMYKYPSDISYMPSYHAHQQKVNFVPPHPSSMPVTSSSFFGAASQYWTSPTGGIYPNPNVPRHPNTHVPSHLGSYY
# In short: (§1)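 Pools of DNA-barcoded human transcription factors, expressed in yeast as GST fusions on glutathione beads and combined with a tag-only sample, were incubated with 200 nmole of a 16-mer random double-stranded DNA library. Incubation took 30 min at room temperature in Tris/NaCl/DTT/glycerol buffer and was followed by washing, 0.1% formaldehyde crosslinking, proximity ligation (BsaI/T4 ligase, 1 h, 37 °C), PCR amplification and sequencing on an Illumina NextSeq500. Binding signal is the ratio of a hexamer's read frequency for a factor to its frequency for the tag-only sample.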
# ELK1 = molecular target: T2, ELK1 (Homo sapiens, UniProt P19419 1-428); conditions: protein: recombinant; tags: N-terminal GST; dsDNA, one strand shown
# T2 sequence: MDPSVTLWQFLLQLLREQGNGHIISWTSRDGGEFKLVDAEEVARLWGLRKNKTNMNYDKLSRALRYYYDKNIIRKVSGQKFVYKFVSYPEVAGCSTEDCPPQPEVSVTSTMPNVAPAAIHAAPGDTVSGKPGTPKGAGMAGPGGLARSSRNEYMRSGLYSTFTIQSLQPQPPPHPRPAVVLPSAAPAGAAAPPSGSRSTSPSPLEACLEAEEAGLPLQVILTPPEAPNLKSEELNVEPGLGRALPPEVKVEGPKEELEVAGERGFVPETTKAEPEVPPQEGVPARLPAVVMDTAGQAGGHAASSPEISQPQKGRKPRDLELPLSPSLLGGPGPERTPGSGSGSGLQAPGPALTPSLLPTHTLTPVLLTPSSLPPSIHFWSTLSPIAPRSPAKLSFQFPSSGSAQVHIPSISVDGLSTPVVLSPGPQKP
# In short: as §1
# GABPA = molecular target: T3, GABPA (Homo sapiens, UniProt Q06546 1-454); conditions: protein: recombinant; tags: N-terminal GST; dsDNA, one strand shown
# T3 sequence: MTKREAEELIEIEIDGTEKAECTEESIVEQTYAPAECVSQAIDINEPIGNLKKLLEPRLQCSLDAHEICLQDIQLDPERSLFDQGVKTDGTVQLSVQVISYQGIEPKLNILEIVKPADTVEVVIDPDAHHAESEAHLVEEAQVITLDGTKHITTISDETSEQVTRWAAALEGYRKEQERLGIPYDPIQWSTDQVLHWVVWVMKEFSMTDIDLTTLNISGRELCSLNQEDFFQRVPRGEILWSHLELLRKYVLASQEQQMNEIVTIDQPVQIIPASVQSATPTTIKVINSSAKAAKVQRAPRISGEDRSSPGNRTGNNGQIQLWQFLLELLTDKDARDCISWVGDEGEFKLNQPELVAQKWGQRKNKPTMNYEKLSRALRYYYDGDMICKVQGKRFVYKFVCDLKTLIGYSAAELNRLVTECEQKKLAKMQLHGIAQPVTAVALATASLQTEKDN
# In short: as §1
# ERG = molecular target: T4, ERG (Homo sapiens, UniProt P11308 1-479); conditions: protein: recombinant; tags: N-terminal GST; dsDNA, one strand shown
# T4 sequence: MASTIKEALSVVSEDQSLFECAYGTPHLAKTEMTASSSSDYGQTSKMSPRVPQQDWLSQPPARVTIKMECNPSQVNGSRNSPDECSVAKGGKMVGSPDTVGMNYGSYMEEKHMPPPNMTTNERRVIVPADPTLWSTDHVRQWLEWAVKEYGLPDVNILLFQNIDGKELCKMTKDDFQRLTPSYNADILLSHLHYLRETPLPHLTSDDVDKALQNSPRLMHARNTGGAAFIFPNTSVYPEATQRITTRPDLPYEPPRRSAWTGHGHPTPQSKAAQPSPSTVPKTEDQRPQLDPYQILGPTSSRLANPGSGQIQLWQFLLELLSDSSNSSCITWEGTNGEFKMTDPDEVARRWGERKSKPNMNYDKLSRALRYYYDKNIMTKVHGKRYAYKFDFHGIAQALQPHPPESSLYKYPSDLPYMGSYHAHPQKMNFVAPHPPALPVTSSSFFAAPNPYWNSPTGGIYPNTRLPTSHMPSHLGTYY
# In short: as §1
# ELF1 = ELF1 (Homo sapiens, UniProt P32519 1-619); conditions: protein: recombinant; tags: N-terminal GST; dsDNA, one strand shown
# ELF1, sequence (P32519 whole entry): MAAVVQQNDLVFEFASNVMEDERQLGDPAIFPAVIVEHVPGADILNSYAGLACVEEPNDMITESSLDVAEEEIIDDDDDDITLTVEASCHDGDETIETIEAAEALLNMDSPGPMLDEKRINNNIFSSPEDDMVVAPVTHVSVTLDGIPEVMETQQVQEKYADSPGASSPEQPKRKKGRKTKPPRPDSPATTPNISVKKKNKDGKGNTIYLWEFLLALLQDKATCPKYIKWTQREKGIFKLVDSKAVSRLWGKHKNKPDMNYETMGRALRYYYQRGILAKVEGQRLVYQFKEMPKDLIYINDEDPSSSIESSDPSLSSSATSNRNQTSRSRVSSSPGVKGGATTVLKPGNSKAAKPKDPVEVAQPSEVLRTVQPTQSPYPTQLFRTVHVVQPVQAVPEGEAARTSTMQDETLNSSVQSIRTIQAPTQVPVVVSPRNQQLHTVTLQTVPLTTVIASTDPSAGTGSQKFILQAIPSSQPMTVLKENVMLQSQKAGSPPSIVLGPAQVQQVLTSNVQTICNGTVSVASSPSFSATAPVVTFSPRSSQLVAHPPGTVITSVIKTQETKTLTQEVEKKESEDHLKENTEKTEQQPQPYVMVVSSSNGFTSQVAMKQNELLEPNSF
# In short: as §1
# EHF = molecular target: T5, EHF (Homo sapiens, UniProt Q9NZC4 1-300); conditions: protein: recombinant; tags: N-terminal GST; dsDNA, one strand shown
# T5 sequence: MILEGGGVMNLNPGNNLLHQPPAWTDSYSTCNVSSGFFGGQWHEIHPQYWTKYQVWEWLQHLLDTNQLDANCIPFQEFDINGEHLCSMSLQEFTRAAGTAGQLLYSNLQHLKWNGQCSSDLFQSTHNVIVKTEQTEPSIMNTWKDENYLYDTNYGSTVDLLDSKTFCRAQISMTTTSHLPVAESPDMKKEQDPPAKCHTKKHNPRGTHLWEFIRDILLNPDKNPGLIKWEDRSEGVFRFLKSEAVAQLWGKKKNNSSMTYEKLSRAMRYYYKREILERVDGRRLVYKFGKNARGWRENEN
# In short: as §1
# SPI1 = SPI1 (Homo sapiens, UniProt P17947 1-270); conditions: protein: recombinant; tags: N-terminal GST; dsDNA, one strand shown
# In short: as §1
# SPIB = SPIB (Homo sapiens, UniProt Q01892 1-262); conditions: protein: recombinant; tags: N-terminal GST; dsDNA, one strand shown
# SPIB, sequence (Q01892 whole entry): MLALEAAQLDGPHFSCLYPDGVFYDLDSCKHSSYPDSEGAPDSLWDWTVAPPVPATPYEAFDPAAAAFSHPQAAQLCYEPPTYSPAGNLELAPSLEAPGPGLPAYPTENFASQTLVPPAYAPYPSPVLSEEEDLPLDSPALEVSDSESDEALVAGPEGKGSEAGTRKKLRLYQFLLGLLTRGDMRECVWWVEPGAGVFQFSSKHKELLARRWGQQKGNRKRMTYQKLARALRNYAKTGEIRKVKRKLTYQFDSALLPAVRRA
# In short: as §1
# ELK3 = molecular target: T6, ELK3 (Homo sapiens, UniProt P41970 1-407); conditions: protein: recombinant; tags: N-terminal GST; dsDNA, one strand shown
# T6 sequence: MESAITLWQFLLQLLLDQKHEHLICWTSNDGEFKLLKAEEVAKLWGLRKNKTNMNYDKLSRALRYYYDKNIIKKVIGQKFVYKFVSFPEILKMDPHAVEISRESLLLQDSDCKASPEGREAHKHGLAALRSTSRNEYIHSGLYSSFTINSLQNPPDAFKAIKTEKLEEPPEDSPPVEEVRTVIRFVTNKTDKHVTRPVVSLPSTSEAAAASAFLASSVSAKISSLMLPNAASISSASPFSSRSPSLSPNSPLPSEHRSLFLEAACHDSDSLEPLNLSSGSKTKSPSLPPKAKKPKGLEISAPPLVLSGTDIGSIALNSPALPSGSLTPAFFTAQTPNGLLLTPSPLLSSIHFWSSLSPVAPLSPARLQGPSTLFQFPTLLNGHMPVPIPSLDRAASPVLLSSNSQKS
# In short: as §1
# FEV = molecular target: T7, FEV (Homo sapiens, UniProt Q99581 1-238); conditions: protein: recombinant; tags: N-terminal GST; dsDNA, one strand shown
# T7 sequence: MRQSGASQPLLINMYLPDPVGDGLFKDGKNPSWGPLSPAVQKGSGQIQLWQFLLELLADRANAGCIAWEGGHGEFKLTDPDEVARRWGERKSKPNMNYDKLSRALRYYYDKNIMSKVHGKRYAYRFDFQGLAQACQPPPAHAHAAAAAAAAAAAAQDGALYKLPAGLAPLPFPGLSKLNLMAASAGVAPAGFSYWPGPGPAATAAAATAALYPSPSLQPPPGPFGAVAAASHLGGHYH
# In short: as §1
# ETV5 = ETV5 (Homo sapiens, UniProt P41161 1-510); conditions: protein: recombinant; tags: N-terminal GST; dsDNA, one strand shown
# ETV5, sequence (P41161 whole entry): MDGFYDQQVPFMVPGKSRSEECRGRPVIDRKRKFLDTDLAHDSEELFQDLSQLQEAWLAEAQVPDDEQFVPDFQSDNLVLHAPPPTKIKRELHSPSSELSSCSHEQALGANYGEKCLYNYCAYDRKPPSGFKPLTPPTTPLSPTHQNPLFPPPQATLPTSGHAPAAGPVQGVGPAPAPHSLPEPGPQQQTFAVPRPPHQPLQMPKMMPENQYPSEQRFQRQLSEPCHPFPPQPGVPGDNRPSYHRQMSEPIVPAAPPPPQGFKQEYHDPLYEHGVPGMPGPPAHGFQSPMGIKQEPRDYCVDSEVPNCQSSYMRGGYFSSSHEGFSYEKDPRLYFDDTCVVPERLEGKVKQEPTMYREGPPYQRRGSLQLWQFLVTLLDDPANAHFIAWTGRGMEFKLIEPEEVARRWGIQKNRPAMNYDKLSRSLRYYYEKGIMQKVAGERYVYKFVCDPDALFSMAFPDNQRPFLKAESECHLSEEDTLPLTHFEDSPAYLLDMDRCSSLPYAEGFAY
# In short: as §1
# HSF1 = HSF1 (Homo sapiens, UniProt Q00613 1-529); conditions: protein: recombinant; tags: N-terminal GST; chain copies: 3; dsDNA, one strand shown
# HSF1, sequence (Q00613 whole entry): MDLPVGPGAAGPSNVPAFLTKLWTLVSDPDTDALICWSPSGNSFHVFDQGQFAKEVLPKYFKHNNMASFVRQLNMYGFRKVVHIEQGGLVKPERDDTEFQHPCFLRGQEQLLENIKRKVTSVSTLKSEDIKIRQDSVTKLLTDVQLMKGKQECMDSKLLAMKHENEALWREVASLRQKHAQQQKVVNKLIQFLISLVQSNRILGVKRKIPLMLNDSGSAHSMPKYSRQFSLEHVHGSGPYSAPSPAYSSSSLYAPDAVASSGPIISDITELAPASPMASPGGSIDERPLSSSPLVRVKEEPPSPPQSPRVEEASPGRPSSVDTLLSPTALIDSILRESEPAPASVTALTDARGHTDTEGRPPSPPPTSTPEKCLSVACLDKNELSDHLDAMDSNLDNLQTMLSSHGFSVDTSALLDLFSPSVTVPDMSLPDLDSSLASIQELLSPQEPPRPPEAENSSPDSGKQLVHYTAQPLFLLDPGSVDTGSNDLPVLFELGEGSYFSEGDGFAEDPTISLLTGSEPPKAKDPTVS
# In short: as §1
# SPIC = molecular target: T8, SPIC (Homo sapiens, UniProt Q8N5J4 1-248); conditions: protein: recombinant; tags: N-terminal GST; dsDNA, one strand shown
# T8 sequence: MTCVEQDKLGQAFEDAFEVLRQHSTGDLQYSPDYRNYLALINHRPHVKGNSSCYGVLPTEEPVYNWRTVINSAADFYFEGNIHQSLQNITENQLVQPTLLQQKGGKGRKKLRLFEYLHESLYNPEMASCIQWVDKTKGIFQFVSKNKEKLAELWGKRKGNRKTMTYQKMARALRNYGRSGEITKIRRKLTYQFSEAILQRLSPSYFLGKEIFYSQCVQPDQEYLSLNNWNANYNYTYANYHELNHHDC
# In short: as §1
# ELF4 = ELF4 (Homo sapiens, UniProt Q99607 1-663); conditions: protein: recombinant; tags: N-terminal GST; dsDNA, one strand shown
# ELF4, sequence (Q99607 whole entry): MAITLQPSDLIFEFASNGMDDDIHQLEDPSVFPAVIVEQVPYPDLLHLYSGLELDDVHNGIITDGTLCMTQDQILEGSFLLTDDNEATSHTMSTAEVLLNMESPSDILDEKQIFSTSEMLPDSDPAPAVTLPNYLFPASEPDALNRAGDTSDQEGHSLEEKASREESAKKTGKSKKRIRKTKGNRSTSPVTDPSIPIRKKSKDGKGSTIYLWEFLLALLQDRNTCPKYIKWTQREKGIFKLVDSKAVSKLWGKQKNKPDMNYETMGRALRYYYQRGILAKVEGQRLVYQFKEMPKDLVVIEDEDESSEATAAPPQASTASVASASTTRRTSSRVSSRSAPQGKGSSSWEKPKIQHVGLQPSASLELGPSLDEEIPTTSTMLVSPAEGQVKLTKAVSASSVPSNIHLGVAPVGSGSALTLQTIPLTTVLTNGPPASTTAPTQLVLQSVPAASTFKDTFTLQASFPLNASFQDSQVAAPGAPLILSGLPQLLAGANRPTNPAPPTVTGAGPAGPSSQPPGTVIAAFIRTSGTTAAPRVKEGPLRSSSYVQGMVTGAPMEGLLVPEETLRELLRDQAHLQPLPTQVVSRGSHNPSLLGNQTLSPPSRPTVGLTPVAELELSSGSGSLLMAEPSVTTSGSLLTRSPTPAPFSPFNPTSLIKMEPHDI
# In short: as §1
# ELK4 = molecular target: T9, ELK4 (Homo sapiens, UniProt P28324-2 1-405); conditions: protein: recombinant; tags: N-terminal GST; dsDNA, one strand shown
# T9 sequence: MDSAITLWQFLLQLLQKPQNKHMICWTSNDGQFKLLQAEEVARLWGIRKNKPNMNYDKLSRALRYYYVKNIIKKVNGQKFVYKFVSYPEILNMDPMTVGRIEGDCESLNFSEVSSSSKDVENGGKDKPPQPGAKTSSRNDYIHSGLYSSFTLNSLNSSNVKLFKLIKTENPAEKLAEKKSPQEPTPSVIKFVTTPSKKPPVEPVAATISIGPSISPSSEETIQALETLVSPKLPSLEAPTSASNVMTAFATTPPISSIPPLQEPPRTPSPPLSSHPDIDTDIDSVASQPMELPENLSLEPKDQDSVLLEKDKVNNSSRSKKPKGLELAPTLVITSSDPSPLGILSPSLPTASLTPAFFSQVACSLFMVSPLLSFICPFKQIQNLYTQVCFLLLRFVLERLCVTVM
# In short: as §1
# ETV2 = molecular target: T10, ETV2 (Homo sapiens, UniProt O00321 1-342); conditions: protein: recombinant; tags: N-terminal GST; dsDNA, one strand shown
# T10 sequence: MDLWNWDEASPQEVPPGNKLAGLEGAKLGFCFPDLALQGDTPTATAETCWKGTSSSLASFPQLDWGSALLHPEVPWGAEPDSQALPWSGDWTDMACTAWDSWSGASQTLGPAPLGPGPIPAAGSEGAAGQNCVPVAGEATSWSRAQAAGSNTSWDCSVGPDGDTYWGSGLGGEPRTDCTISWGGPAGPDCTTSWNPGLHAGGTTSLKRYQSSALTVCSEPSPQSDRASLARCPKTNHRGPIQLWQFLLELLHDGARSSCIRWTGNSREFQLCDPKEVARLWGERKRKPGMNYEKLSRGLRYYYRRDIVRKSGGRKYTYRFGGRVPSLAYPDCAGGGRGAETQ
# In short: as §1
# ELF3 = molecular target: T11, ELF3 (Homo sapiens, UniProt P78545 1-371); conditions: protein: recombinant; tags: N-terminal GST; dsDNA, one strand shown
# T11 sequence: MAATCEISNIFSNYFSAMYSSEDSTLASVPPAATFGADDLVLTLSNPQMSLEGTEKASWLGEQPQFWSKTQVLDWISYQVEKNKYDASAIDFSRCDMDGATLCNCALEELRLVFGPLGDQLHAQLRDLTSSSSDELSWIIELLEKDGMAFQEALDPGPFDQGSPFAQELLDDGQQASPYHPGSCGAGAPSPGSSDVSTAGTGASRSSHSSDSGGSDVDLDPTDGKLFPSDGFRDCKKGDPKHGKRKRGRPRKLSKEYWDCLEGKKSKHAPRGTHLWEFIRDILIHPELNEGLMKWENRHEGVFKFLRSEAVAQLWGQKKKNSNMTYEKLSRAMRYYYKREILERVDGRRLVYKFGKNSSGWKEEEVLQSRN
# In short: as §1
# CRX = CRX (Homo sapiens, UniProt O43186 1-299); conditions: protein: recombinant; tags: N-terminal GST; dsDNA, one strand shown
# CRX, sequence (O43186 whole entry): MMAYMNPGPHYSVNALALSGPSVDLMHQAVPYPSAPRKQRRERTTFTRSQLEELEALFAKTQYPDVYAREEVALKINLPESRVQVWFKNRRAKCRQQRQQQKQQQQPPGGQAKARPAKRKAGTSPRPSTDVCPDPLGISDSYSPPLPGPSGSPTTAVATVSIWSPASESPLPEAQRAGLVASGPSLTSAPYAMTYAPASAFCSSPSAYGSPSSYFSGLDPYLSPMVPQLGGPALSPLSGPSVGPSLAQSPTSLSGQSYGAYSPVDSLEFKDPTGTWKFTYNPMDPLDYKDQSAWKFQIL
# In short: as §1
# ETV1 = ETV1 (Homo sapiens, UniProt P50549 1-477); conditions: protein: recombinant; tags: N-terminal GST; dsDNA, one strand shown
# ETV1, sequence (P50549 whole entry): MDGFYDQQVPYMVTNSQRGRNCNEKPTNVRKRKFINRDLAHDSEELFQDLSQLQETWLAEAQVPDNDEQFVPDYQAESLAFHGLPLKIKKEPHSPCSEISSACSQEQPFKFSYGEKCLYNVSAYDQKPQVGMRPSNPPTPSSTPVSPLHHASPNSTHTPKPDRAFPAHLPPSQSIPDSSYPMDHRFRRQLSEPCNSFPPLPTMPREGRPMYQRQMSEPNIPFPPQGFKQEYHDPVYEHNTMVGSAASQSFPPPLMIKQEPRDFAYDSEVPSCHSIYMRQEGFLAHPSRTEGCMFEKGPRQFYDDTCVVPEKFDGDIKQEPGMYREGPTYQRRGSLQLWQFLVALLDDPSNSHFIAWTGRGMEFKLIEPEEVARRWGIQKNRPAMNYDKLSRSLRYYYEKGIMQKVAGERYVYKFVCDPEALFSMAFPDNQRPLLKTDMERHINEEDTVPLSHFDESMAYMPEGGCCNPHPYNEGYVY
# In short: as §1
sequence,measurement,setting,value
GATGTA,binding signal,FLI1,"1.29 fold enrichment (6-mer frequency, TF over GST control)"
same,binding signal,ELK1,"1.46 fold enrichment (6-mer frequency, TF over GST control)"
same,binding signal,GABPA,"1.21 fold enrichment (6-mer frequency, TF over GST control)"
same,binding signal,ERG,"1.27 fold enrichment (6-mer frequency, TF over GST control)"
same,binding signal,ELF1,"1.26 fold enrichment (6-mer frequency, TF over GST control)"
same,binding signal,EHF,"1.38 fold enrichment (6-mer frequency, TF over GST control)"
same,binding signal,SPI1,"1.3 fold enrichment (6-mer frequency, TF over GST control)"
same,binding signal,SPIB,"1.31 fold enrichment (6-mer frequency, TF over GST control)"
same,binding signal,ELK3,"1.35 fold enrichment (6-mer frequency, TF over GST control)"
same,binding signal,FEV,"1.4 fold enrichment (6-mer frequency, TF over GST control)"
same,binding signal,ETV5,"1.37 fold enrichment (6-mer frequency, TF over GST control)"
same,binding signal,HSF1,"1.01 fold enrichment (6-mer frequency, TF over GST control)"
same,binding signal,SPIC,"1.12 fold enrichment (6-mer frequency, TF over GST control)"
same,binding signal,ELF4,"1.33 fold enrichment (6-mer frequency, TF over GST control)"
same,binding signal,ELK4,"1.28 fold enrichment (6-mer frequency, TF over GST control)"
same,binding signal,ETV2,"1.18 fold enrichment (6-mer frequency, TF over GST control)"
same,binding signal,ELF3,"1.53 fold enrichment (6-mer frequency, TF over GST control)"
same,binding signal,CRX,"1.06 fold enrichment (6-mer frequency, TF over GST control)"
same,binding signal,ETV1,"1.33 fold enrichment (6-mer frequency, TF over GST control)"
